For orientation: inhibition means the relative decrease from the control value, in per cent.

About 160 (0.18%) of roughly 91,000 compounds were called active.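 Rule for the calls: active = inhibition above the batch mean plus 3 SD and confirmed as a hit by visual image inspection (cut at about 30% in these data, passing the limit was not always enough); inconclusive = above the inhibition threshold but rejected on visual inspection; inactive = the rest.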 Shown is part of a subset that was picked to be rich in actives.

The nature of this assay: disruptors of actin filament network in HUVEC – imaging, phalloidin staining, high-content imaging, primary screen (AID 836). The conditions noted are these: HUVEC TNFa F-actin phalloidin imaging, at 2 µM, hits give high values.
As for `O=C(NC1CCc2ccccc21)C12CN(Cc3ccccc3)CC1C(c1cccc([N+](=O)[O-])c1)=NO2` (configuration not stated), the inhibition is 11.9% (inactive).
The same measure for `COc1cc(C2CC(=O)c3cnc(NC(C)=O)nc3C2)cc(OC)c1OC` (configuration not stated): -1.6% (inactive).
With `Cc1ccc(-c2nc(C)sc2CC(=O)O)cc1`, the inhibition is 7.2% (inactive).
Turning to `O=C1c2ccccc2C(=O)N1CC1c2ccccc2CCN1S(=O)(=O)c1ccccc1` (configuration not stated), the inhibition is 24.7% (inactive).
The same measure for `CSc1ccccc1-c1nnc(-c2ccc(Cl)cc2)o1`: -9.7% (inactive); for `COc1ccc(O)c(C(=O)c2cnc3onc(C(C)C)c3c2)c1`: 0.9% (inactive); for `CC1Cc2ccccc2N1CC(=O)Nc1ccc2c(c1)OC(F)(F)O2` (configuration not stated): -0.7% (inactive).
On to `O=C(CSc1ccccc1)Nc1ccc(NC(=O)c2ccco2)cc1`, for which the inhibition was 20.5% (inactive).
With `CCCNC(=S)NC1CC2CCCC(C1)N2CC(C)C` (configuration not stated), the inhibition was 14.2% (inactive).
On to `COc1ccc2c(c1OC)C(=O)c1ccccc1C2=O`, for which the inhibition was 1% (inactive).
The same measure for `c1ccc2c(CSCc3nc4ccccc4[nH]3)cccc2c1`: -12.1% (inactive); for `c1ccc2c(C[n+]3csc4ccccc43)cccc2c1`: 1.4% (inactive); for `CC(C)(C)Cc1nnc(NC(=O)c2cc(-c3ccccc3)nc3ccccc23)s1`: 15.7% (inactive).
On to `Oc1ccccc1/C=N/n1c(-c2cccs2)n[nH]c1=S`, for which the inhibition was -11.3% (inactive).
Turning to `Cc1ccc(N2CCN(/N=C/c3cccs3)CC2)cc1`, the inhibition is -35.9% (inactive).
As for `CCCCNC(=O)CCn1c(=S)[nH]c2cc3c(cc2c1=O)OCO3`, the figure is -16.1% (inactive).
On to `CCOC(=O)Cn1c(SC)nc2sc3c(c2c1=O)CC(C)(C)OC3`, for which the inhibition is 81.7% (active).
As to `CN1OC(COC(=O)c2ccc(Cl)cc2)CC1c1ccccc1` (configuration not stated), the inhibition was 6.5% (inactive).
In the case of `CCCCCOC(=O)NCCOC(=O)Nc1ccc(C(=O)OCC)cc1`, the inhibition is 8% (inactive).
Regarding `NC(=O)C1(N2CCCCC2)CCN(C(=S)Nc2ccc(Cl)cc2)CC1`, the inhibition is -20.4% (inactive).
The same measure for `C=CCn1c(SCC(=O)c2c(N)n(C)c(=O)n(C)c2=O)nc2sc(CC)cc2c1=O`: 2% (inactive); for `O=[N+]([O-])c1cccc(-c2nnc3c4ccccc4c4ccccc4n23)c1`: 5.3% (inactive).
Regarding `C=CCn1c(Oc2ccc(C(=O)OC)cc2)nc2c1c(=O)n(C)c(=O)n2C`, the inhibition was 13.6% (inactive).
In the case of `O=C1COc2ccc(NC(=O)N3CCN(c4ccc(F)cc4)CC3)cc2N1`, the inhibition was -1.9% (inactive).
With `CCNC(=S)Nc1cccc(Cl)c1C`, the inhibition is 11.2% (inactive).
Regarding `O=C(Nc1ccccc1Cl)O/N=C(/c1ccccc1)c1ccccn1`, the inhibition is -5.5% (inactive).
The same measure for `O=C(Cc1ccc(S(=O)(=O)N2CCOCC2)s1)NCCC(c1ccccc1)c1ccccc1`: 4.8% (inactive).

The record behind these values is PubChem BioAssay AID836 (Columbia University Molecular Screening Center, 2007).
